From PubChem BioAssay (Tox21)
Where “and” joins values, the source holds several entries; their conditions need not be identical. Identical values can stand only once. Results filed as inconclusive are left out. A call without a number means that no potency is given here. Calls of active or inactive are those of the source. Calls follow the shape of the dose curve; as a rule, active = well fitted curve in the direction sought with a large enough effect in the repeat runs; inconclusive = weak or mixed curves; inactive = no such curve, though single readings can be large; an effect the other way counts as inactive or inconclusive. Residues, ends and D or L forms follow the SMILES beside them.

Experiment: qHTS assay for identifying genotoxic compounds that show differential cytotoxicity against isogenic chicken DT40 cell lines with known DNA damage response pathways - Rev3 mutant cell line (AID 743014); also: nearly all actives have a fitted effect of over 55% in size
Conditions: chicken DT40 Rev3-/- viability, CellTiter-Glo, 40 h; series mostly up to 68.4 µM
Potency is read from the fitted curve at half-maximal effect.

| SMILES | Potency |
| --- | --- |
| CCOC(=O)COc1ccc2c(=O)cc(-c3ccccc3)oc2c1 | inactive |
| CN=C(N)NCCC[C@H](N)C(=O)O | inactive |
| C[N+]1(CCCCC[N+]2(C)CCCC2)CCCC1 | inactive |
| Cc1cc(-c2ccc(N=Nc3ccc4c(S(=O)(=O)O)cc(S(=O)(=O)O)c(N)c4c3O)c(C)c2)ccc1N=Nc1ccc2c(S(=O)(=O)O)cc(S(=O)(=O)O)c(N)c2c1O | 23.7 µM (active) |
| O=C(O)[C@@H]1C[C@H](CP(=O)(O)O)CCN1 | inactive |
| CN1CCN(CCCN2c3ccccc3Sc3ccc(Cl)cc32)CC1 | 7.5 µM (active) |
| CC(C)COC(=O)OCN1C(=O)CN(CCN2CC(=O)N(COC(=O)OCC(C)C)C(=O)C2)CC1=O | inactive |
| CC1CCCC(C)N1NC(=O)c1ccc(Cl)c(S(N)(=O)=O)c1 (stereo unspecified) | inactive |
| O=[N+]([O-])c1ccc(O)c2ncccc12 | 2.66 µM (active) |
| CCCCCCCCCCCCCCCC(=O)OC[C@H](COP(=O)([O-])OCC[N+](C)(C)C)OC(=O)CCCCCCCCCCCCCCC | inactive |
| Cc1cc(CC(C)CC(C)(C)C)n(O)c(=O)c1 (stereo unspecified) (tested in a mixture with another compound) | 11.9 µM (active) |

Experiment: qHTS assay for identifying genotoxic compounds that show differential cytotoxicity against isogenic chicken DT40 cell lines with known DNA damage response pathways - Rad54/Ku70 mutant cell line (AID 743015); also: nearly all actives have a fitted effect of over 60% in size
Conditions: DT40 Rad54/Ku70 mutant viability, CellTiter-Glo, 40 h; series mostly up to 66.8 µM

| SMILES | Potency |
| --- | --- |
| CCOC(=O)COc1ccc2c(=O)cc(-c3ccccc3)oc2c1 | 29.8 µM (active) |
| CC(C)C[C@@H](NC(=O)[C@@H](O)[C@H](N)Cc1ccccc1)C(=O)O | inactive |
| O=C(O)c1ccc(NC2OC[C@@H](O)[C@H](O)[C@H]2O)cc1 (stereo partly specified) | inactive |
| CC(C)[C@H](NC(=O)[C@H](CC(=O)O)NC(=O)[C@H](CCCCN)NC(=O)[C@@H](N)CCCN=C(N)N)C(=O)N[C@@H](Cc1ccc(O)cc1)C(=O)O (H-RKDVY-OH) | inactive |
| CO/N=C(\C(=O)N[C@@H]1C(=O)N2C(C(=O)O)=C(CSc3nc(C)c(CC(=O)O)s3)CS[C@H]12)c1csc(N)n1 | inactive |
| C[C@@H]1C[C@H]2[C@@H]3C[C@H](F)C4=CC(=O)C=C[C@]4(C)[C@@]3(Cl)[C@@H](O)C[C@]2(C)[C@H]1C(=O)COC(=O)C(C)(C)C | inactive |
| NCCCC(=O)O | inactive |
| Cc1cn([C@H]2C[C@H](O)[C@@H](CO)O2)c(=O)[nH]c1=O | inactive |
| c1ccc(-c2ccc(C(c3ccccc3)n3ccnc3)cc2)cc1 (stereo unspecified) | 11.9 µM (active) |
| CN=C(N)NCCC[C@H](N)C(=O)O | inactive |
| C[N+]1(CCCCC[N+]2(C)CCCC2)CCCC1 | inactive |
| Cc1cc(-c2ccc(N=Nc3ccc4c(S(=O)(=O)O)cc(S(=O)(=O)O)c(N)c4c3O)c(C)c2)ccc1N=Nc1ccc2c(S(=O)(=O)O)cc(S(=O)(=O)O)c(N)c2c1O | 11.9 µM (active) and 23.7 µM (active) |
| O=C(O)[C@@H]1C[C@H](CP(=O)(O)O)CCN1 | inactive |
| Cc1c(O)c(=O)ccn1C | inactive |
| CC1(C)S[C@@H]2[C@H](N3C(=O)C(c4ccccc4)NC3(C)C)C(=O)N2[C@H]1C(=O)O (stereo partly specified) | inactive |
| CN1CCN(CCCN2c3ccccc3Sc3ccc(Cl)cc32)CC1 | 8.41 µM (active) |
| O=C(O)[C@H]1CN(C/C=C/P(=O)(O)O)CCN1 | inactive |
| CCC(=O)OC(OP(=O)(CCCCc1ccccc1)CC(=O)N1C[C@H](C2CCCCC2)C[C@H]1C(=O)O)C(C)C (stereo partly specified) | inactive |
| CC(C)COC(=O)OCN1C(=O)CN(CCN2CC(=O)N(COC(=O)OCC(C)C)C(=O)C2)CC1=O | 0.188 µM (active) |
| CCSCC | inactive |
| CCCCCCCCCC(=O)NO | inactive |
| CCN(CC)C(=O)[C@]1(c2ccccc2)C[C@@H]1CN | inactive |
| C[Se]CC[C@H](N)C(=O)O | inactive |
| CN(C/C=C/c1ccccc1)Cc1cccc2ccccc12 | 26.6 µM (active) |
| CC1CCCC(C)N1NC(=O)c1ccc(Cl)c(S(N)(=O)=O)c1 (stereo unspecified) | inactive |
| CC(C)CCC[C@@H](C)[C@H]1CC[C@H]2[C@@H]3CC[C@@H]4C[C@H](O)CC[C@]4(C)[C@H]3CC[C@]12C | inactive |
| O=[N+]([O-])c1ccc(O)c2ncccc12 | 5.31 µM (active) |
| CCCCCCCCCCCCCCCC(=O)OC[C@H](COP(=O)([O-])OCC[N+](C)(C)C)OC(=O)CCCCCCCCCCCCCCC | inactive |
| Nc1cc(Cl)c(NC2=NCCN2)c(Cl)c1 | inactive |
| Cc1cc(CC(C)CC(C)(C)C)n(O)c(=O)c1 (stereo unspecified) (tested in a mixture with another compound) | 13.3 µM (active) |
